The values that follow come from PubChem BioAssay (NCI).

The panel holds about 83,000 compounds, 20% with a hit somewhere; the sample as a whole holds those more often.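 Plates (96-well) were seeded with cells, treated with compound at one concentration, and incubated for 48 hours before percent growth was determined.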 A number with no mark means an inactive call. The source made the active and inactive calls. The calls were made as follows: active = growth percent below 10; inactive = the rest.

Test systems include NCI-H23 lung; NCI-H226 lung; NCI-H322M lung; HOP-62 NSCLC; NCI-H460 lung; HOP-92 NSCLC; NCI-H522 lung; A549/ATCC NSCLC; 786-0 renal; COLO 205 colon.
Holding throughout (assay): NCI-60 one-dose screen, 48 h (100 = growth as untreated, 0 = no growth, -100 = all killed)
Holding throughout (details): 10 µM unless noted

As for `CC(O)(c1ccccc1)C(c1ccccc1)C1CCCCN1` (stereo not given), the growth in the assay on NCI-H23 lung is 107%; in the assay on NCI-H226 lung, 102%; in the assay on NCI-H322M lung it was 88.5%; in the assay on HOP-62 NSCLC, 99.3%; in the assay on NCI-H460 lung it was 103%; in the assay with HOP-92 NSCLC, 90.3%. Also, the growth is 95.1% in the assay on NCI-H522 lung, 88.1% in the assay on A549/ATCC NSCLC, 103% in the assay with 786-0 renal and 103% in the assay on COLO 205 colon.
Turning to `CCCCn1c(=O)[nH]c(N)c([C@@H]2c3c([nH]c(=O)n(CCCC)c3=O)Oc3ccc4ccccc4c32)c1=O`, the growth is 13% in the assay on NCI-H23 lung; 92% in the assay on NCI-H226 lung; 74.9% in the assay on NCI-H322M lung; 73.6% with HOP-62 NSCLC; 15.4% in the assay with NCI-H460 lung; 83.3% with HOP-92 NSCLC. For the same molecule, the growth in the assay with NCI-H522 lung was 59%; in the assay on A549/ATCC NSCLC, 94.6%; in the assay with 786-0 renal, 77.8%; in the assay on COLO 205 colon, 59.3%.
Consider `COC1/C=C/OC2(C)Oc3c(C)c(O)c4c(O)c(c(/C=N/Nc5ccc([N+](=O)[O-])cc5[N+](=O)[O-])c(O)c4c3C2=O)NC(=O)C(C)=C/C=C/C(C)C(O)C(C)C(O)C(C)C(OC(C)=O)C1C` (stereo not given), for which the growth in the assay on NCI-H23 lung was 4.25% (active); with NCI-H226 lung, -57.2% (active); with NCI-H322M lung, 93.9%; with HOP-62 NSCLC, 42.2%; with NCI-H460 lung, 59.5%; in the assay on HOP-92 NSCLC, -60.8% (active). Further, the growth in the assay on NCI-H522 lung was -42.5% (active); with A549/ATCC NSCLC it was 82.9%; in the assay on 786-0 renal it was 24.4%; with COLO 205 colon, 24.9%.
As to `COC1=CC(c2ccc[nH]2)=N/C1=C\c1[nH]c(C)c(CC(=O)OCc2ccccc2)c1CCC(=O)OCc1ccccc1`, the growth was -12.6% (active) in the assay on NCI-H23 lung; -12.8% (active) in the assay with NCI-H226 lung; 34.7% with NCI-H322M lung; -22.2% (active) with HOP-62 NSCLC; 12.2% in the assay with NCI-H460 lung; -26.1% (active) with HOP-92 NSCLC. In addition, the growth with NCI-H522 lung was -48.5% (active); with A549/ATCC NSCLC it was 5.29% (active); with 786-0 renal it was -56.2% (active); in the assay with COLO 205 colon it was -45.6% (active).
As to `C=C(C)[C@@H]1CCC[C@]2(COS(=O)(=O)c3ccc(C)cc3)CC[C@]3(C)[C@@H](CC[C@@H]4[C@@]5(C)CCCNC(C)(C)[C@@H]5CC[C@]43C)[C@@H]12`, the growth in the assay with NCI-H23 lung was 25.7%; in the assay on NCI-H226 lung it was 82.1%; with NCI-H322M lung, 39.7%; in the assay on HOP-62 NSCLC it was 69%; with NCI-H460 lung, -49.1% (active); in the assay on HOP-92 NSCLC, 19%. For the same molecule, the growth in the assay with NCI-H522 lung was -41% (active); with A549/ATCC NSCLC it was -12% (active); with 786-0 renal, -77.5% (active); in the assay on COLO 205 colon it was -86.1% (active).
In the case of `COc1ccc(C(=O)N2c3ccccc3Sc3ccccc32)c(OC)c1`, the growth in the assay with NCI-H23 lung is 38%; in the assay on NCI-H226 lung, 31.3%; with NCI-H322M lung, 62.2%; with HOP-62 NSCLC, 48.4%; in the assay with NCI-H460 lung, 9.97% (active); in the assay on HOP-92 NSCLC, 31.3%. In addition, the growth in the assay on NCI-H522 lung was -9.67% (active); in the assay on A549/ATCC NSCLC, 30.6%; in the assay with 786-0 renal, 28.6%; with COLO 205 colon, -11.4% (active).
Take `N#Cc1nc(-c2ccc(Cl)cc2)oc1S(=O)(=O)N1CCN(c2ccc(F)cc2)CC1`: the growth in the assay with NCI-H23 lung is 88.6%; in the assay on NCI-H226 lung, 94.9%; in the assay on NCI-H322M lung it was 94%; with HOP-62 NSCLC it was 96.4%; in the assay on NCI-H460 lung it was 104%; in the assay on HOP-92 NSCLC it was 99.3%. The growth in the assay with NCI-H522 lung was 65.9%; in the assay on A549/ATCC NSCLC, 98.6%; in the assay on 786-0 renal, 99.5%; in the assay on COLO 205 colon, 102%.
In the case of `O=C1Nc2ccc(C(=O)O)cc2/C1=N/c1nnc(Sc2ccccc2)s1`, the growth with NCI-H23 lung is 104%; in the assay with NCI-H226 lung, 98.5%; with NCI-H322M lung, 116%; with HOP-62 NSCLC it was 95%; in the assay on NCI-H460 lung it was 107%; with HOP-92 NSCLC, 102%. The growth is 94.3% with NCI-H522 lung, 99.9% in the assay with A549/ATCC NSCLC, 102% with 786-0 renal and 124% in the assay on COLO 205 colon.
For `COc1ccc(F)cc1/C=C/C(=O)/C=C(/C=C/c1cc(F)ccc1OC)OB(F)F`, the growth in the assay with NCI-H23 lung was 35.2%; in the assay with NCI-H226 lung it was 97.9%; in the assay on NCI-H322M lung, 103%; with HOP-62 NSCLC it was 86.1%; with NCI-H460 lung, 75.2%; with HOP-92 NSCLC, 56.1%. The growth with NCI-H522 lung was -20.7% (active); in the assay with A549/ATCC NSCLC it was 71.7%; in the assay on 786-0 renal, 19.4%; with COLO 205 colon it was 10.8%.
With `N=C(N)c1ccc(-c2ccc(-c3ccc(Cl)c(Cl)c3)s2)nc1`, the growth is 67.6% in the assay with NCI-H23 lung; 86.9% with NCI-H226 lung; -5.24% (active) in the assay on NCI-H322M lung; 36.6% with HOP-62 NSCLC; -61.6% (active) in the assay with NCI-H460 lung; 77.3% in the assay on HOP-92 NSCLC. Further, the growth in the assay with NCI-H522 lung was -34.5% (active); in the assay with A549/ATCC NSCLC, -45.6% (active); in the assay with 786-0 renal, -25.8% (active); in the assay with COLO 205 colon, -40.5% (active).
For `NC(N)=NCCCCCNc1noc(Cc2c[nH]c3cc(Br)ccc23)n1`, the growth in the assay on NCI-H23 lung is 64%; with NCI-H226 lung, 63.2%; in the assay on NCI-H322M lung it was 77.3%; in the assay with HOP-62 NSCLC, 58.3%; with NCI-H460 lung it was 68%; in the assay on HOP-92 NSCLC it was 16.2%. Besides, the growth in the assay with NCI-H522 lung is 47.8%; in the assay on A549/ATCC NSCLC, 65.3%; in the assay on 786-0 renal, 91.7%; in the assay with COLO 205 colon, 64.7%.
As to `O=C(Cn1cc(CSc2nc3ccccc3o2)nn1)Nc1ccc(F)cc1F`, the growth is 96% in the assay with NCI-H23 lung; 86.2% in the assay on NCI-H226 lung; 104% in the assay with NCI-H322M lung; 114% in the assay with HOP-62 NSCLC; 117% in the assay on NCI-H460 lung; 114% in the assay on HOP-92 NSCLC. Moreover, the growth was 111% in the assay on NCI-H522 lung, 113% in the assay with A549/ATCC NSCLC, 119% in the assay on 786-0 renal and 127% in the assay with COLO 205 colon.
For `CC(C)c1ccc(-n2c(=S)[nH]c3sc4cc(O)ccc4c3c2=O)cc1`, the growth in the assay with NCI-H23 lung was 98.6%; in the assay on NCI-H226 lung, 92.5%; in the assay with NCI-H322M lung, 90.4%; with HOP-62 NSCLC, 102%; in the assay on NCI-H460 lung it was 101%; in the assay on HOP-92 NSCLC, 80.2%. In addition, the growth is 99.9% with NCI-H522 lung, 106% with A549/ATCC NSCLC, 103% in the assay with 786-0 renal and 102% in the assay with COLO 205 colon.
